Sampled rows, rich in hits. Any-hit rate of the full collection: about 12%.
HP1b binding inh: HTS for Inhibitors of HP1-beta Chromodomain Interactions with Methylated Histone Tails; Chromobox protein homolog 1 (Homo sapiens), P83916; AlphaScreen HP1-beta / biotin-H3K9me3 peptide binding; Potency, µM (series often up to 114 µM), without a hit: at the top dose activity change, negative = inhibition, hits mostly inhibitors; 390,000 compounds, 0.56% hits; AID 540317, 2011; note: nearly all actives have a fitted effect of over 70% in size
Target sequence (P83916 whole entry, looked up): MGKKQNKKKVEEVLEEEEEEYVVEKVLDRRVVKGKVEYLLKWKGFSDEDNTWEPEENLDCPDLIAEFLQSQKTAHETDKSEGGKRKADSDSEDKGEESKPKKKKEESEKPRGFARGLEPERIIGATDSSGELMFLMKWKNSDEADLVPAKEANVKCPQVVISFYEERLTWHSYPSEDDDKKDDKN
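Compound inhibition of the preformed complex between 50 nM HP1-beta and 50 nM biotinylated H3K9me3 peptide was read by AlphaScreen. Buffer was PBS pH 7.4 with 0.01% Tween-20. Incubations ran 30 min at room temperature, with 10 ug/mL donor/acceptor beads.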
G9a inh: qHTS Assay for Inhibitors of Histone Lysine Methyltransferase G9a | 350,000 compounds, 8.8% hits | G9a H3K9 monomethylation, AlphaScreen, 2 h | Potency, µM (titrated, usually from 102 µM), without a hit: at the top dose activity, negative = inhibition, usual class: inhibitors | AID 504332, 2011 | Histone-lysine N-methyltransferase EHMT2 (Homo sapiens), Q96KQ7; note: % is set by controls: 0 for no effect and ±100 for the full control effect; nearly all actives have a fitted effect of over 75% in size
Target sequence (Q96KQ7 913-1193 limits assumed): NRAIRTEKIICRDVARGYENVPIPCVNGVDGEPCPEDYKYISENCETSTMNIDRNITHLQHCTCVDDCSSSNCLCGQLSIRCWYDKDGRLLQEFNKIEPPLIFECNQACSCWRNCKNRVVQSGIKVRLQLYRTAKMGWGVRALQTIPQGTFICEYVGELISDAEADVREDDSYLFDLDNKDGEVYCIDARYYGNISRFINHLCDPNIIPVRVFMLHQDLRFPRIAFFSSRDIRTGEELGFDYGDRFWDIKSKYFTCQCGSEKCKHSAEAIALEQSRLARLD
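Methyltransferase reactions run at room temperature for 2 h (20 nM enzyme, 500 nM biotin-H3K9 peptide, 20 uM SAM) after a 15 min compound preincubation; product detected by AlphaScreen beads and anti-H3K9me1 antibody.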
JMJD2A Tudor: qHTS Assay for Inhibitors of JMJD2A-Tudor Domain; Lysine-specific demethylase 4A (Homo sapiens), O75164; AlphaScreen JMJD2A-Tudor / H3K4me3 peptide binding; 390,000 compounds, 4.4% hits; Potency, µM (doses to about 114 µM), inactives show top-dose activity change, negative = inhibition, usual class: inhibitors; note: % is set by controls: 0 for no effect and ±100 for the full control effect; nearly all actives have a fitted effect of over 50% in size
Sfp inh: qHTS Assay for Inhibitors of Bacillus subtilis Sfp phosphopantetheinyl transferase (PPTase); Biochemical Sfp PPTase activity, qHTS; Potency, µM, for the others: largest response in the series, negative = inhibition, usual class: inhibitors; 310,000 compounds, 3.5% hits; AID 1490, 2009;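 note: the enzyme is Sfp with the accession as filed and its product quenches rhodamine fluorescence; 0% = enzyme reaction without inhibitor and -100% = no enzyme wells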
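Fluorescence-quenching assay: 15 nM Sfp-PPTase preincubated 15 min at room temperature with compound, then 5 uM rhodamine-CoA and 12.5 uM BHQ-2-labelled YbbR peptide added. Fluorescence (ex 525/em 598 nm) read at start and after 30 min; difference gives rate.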
BAZ2B inh: qHTS Assay for Inhibitors of BAZ2B. AlphaScreen BAZ2B-H3K14Ac peptide displacement. Potency, µM (doses to about 114 µM), without a hit: at the highest dose activity change, negative = inhibition, actives largely listed as inhibitors. 360,000 compounds, 4.4% hits. AID 504333, 2011; note: % is set by controls: 0 for no effect and ±100 for the full control effect; nearly all actives have a fitted effect of over 60% in size
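Multi-concentration screen (max 110 uM) measuring displacement of acetylated histone H3 peptide from BAZ2B by AlphaScreen, using 50 nM protein, 50 nM peptide and 10 ug/mL streptavidin donor plus Ni-chelate acceptor beads.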
L3MBTL1 block: qHTS Assay for the Inhibitors of L3MBTL1 | AlphaScreen L3MBTL1–H3K9me1 peptide binding | Potency, µM (highest dose often 57.1 µM), without a hit: at the top dose activity, negative = inhibition, hits mostly inhibitors | 230,000 compounds, 0.66% hits; note: % is set by controls: 0 for no effect and ±100 for the full control effect; nearly all actives have a fitted effect of over 60% in size
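First, the protein-peptide complex forms for 30 min at room temperature (L3MBTL1 50 nM, biotinylated H3K9me1 peptide 75 nM). Next, compounds are pin-transferred and incubated 30 min. Finally, AlphaScreen beads are added and read after 30 min.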
Starred values were filed as active, the others as inactive; ? = inconclusive; nt = no result shown; [ ] = another dose, or the depositor's remark. Calls come from the whole dose curve; as a rule, active = well fitted curve in the direction sought with a large enough effect; inconclusive = small, poorly fitted or top-dose-only effect, or another doubt; inactive = no such curve, though single readings can be large; an effect the other way counts as inactive or inconclusive. Potency is the fitted concentration of half-maximal effect.

SMILES | HP1b binding inh | G9a inh | JMJD2A Tudor | Sfp inh | BAZ2B inh | L3MBTL1 block
CCOc1ccccc1CNC(=O)C1CCN(c2nc3ccccc3nc2C(F)(F)F)CC1 | 24% | -3%[59 µM] | -4% | nt | 0% | nt
CN(C)c1ccc(C(=O)Nc2nc3c(s2)CCCC3)cc1 | ? | 35µM* | 79µM* | ? | ? | -8%
CN(C)CCSc1nnc2[nH]c3ccccc3c2n1 | 26% | 1.4µM* | -9% | -25% | -4% | -5%
CC(=O)C1=C(C)NC(SCC(=O)c2cc(Cl)ccc2Cl)=C(C#N)C1c1ccco1 (configuration not stated) | -3% | 32µM* | ? | 35µM* | 2% | -9%
Cc1ccc(-c2cn3c(n2)sc2cc(C(=O)NC4CCCCCC4)ccc23)cc1 | -4% | -36%[59 µM] | -35% | nt | ? | nt
C/C(=N\NC(=O)c1nnn(-c2nonc2N)c1CN1CCC(C)CC1)c1cccc(Br)c1 | 63% | -23% | -30% | 6% | -14% | nt
C=C1c2cc(C)ccc2NC(=O)N1c1ccc(C)cc1 | 29% | 10µM* | 0% | 13% | -11% | nt
O=C(O)c1ccccc1C(=O)Nc1nccs1 | 1% | 0%[0.0925 µM] | -22% | -7% | 14% | 8%
Cc1cccc(N=C2N=C(N)c3ccccc32)c1 | 17% | 31%[0.501 µM] | -27% | 4% | -9% | -3%
O=C(Cn1cnc([N+](=O)[O-])n1)N/N=C/c1cccc(Cl)c1 | 38% | 19%[59 µM] | -16% | 7% | -14% | nt
Cc1c(NC(=O)c2cc3ccccc3oc2=O)c(=O)n(-c2ccccc2)n1C | 9% | 25µM* | -4% | 2% | -1% | nt
O=c1c2cc(F)ccc2[nH]c(=S)n1CCCN1CCOCC1 | 26% | 50µM* | -30% | 4% | -10% | 6%
O=C/C(=C\Nc1ccc(S(=O)(=O)CCO)cc1)c1nc2cc(Cl)ccc2o1 | 56% | 50µM* | -17% | 1% | -29% | -1%
Clc1cc(Cl)c(OCC#CI)cc1Cl | nt | -6%[12.7 µM] | nt | 79µM* | nt | nt
CCOC(=O)c1ccc(NC(=O)CSc2n[nH]c(-c3ccncc3)n2)cc1 | 40% | ? | -8% | 11% | 1% | -4%
Cc1c(C(=O)Nc2nc3ccccc3[nH]2)oc2ccc(Br)cc12 | 22% | 16% | -23% | 14µM* | 10% | 0%
COc1ccc2[nH]c(C)c(CCNC(=S)Nc3ccccc3C)c2c1 | ? | 50µM* | 89µM* | -2% | 45µM* | -16%
COc1ccc(CCn2c(=O)c3cccnc3n(CC(=O)Nc3ccc(C)cc3C)c2=O)cc1OC | 30% | 3%[59 µM] | -11% | nt | -1% | nt
CN1CCN(c2ncc3nc(CCc4ccccc4)c(=O)n(C4CC4)c3n2)CC1 | nt | 6%[0.501 µM] | nt | -7% | nt | nt
Cc1c(C(=O)O)cccc1-c1ccc(/C=C2\SC(=O)NC2=O)o1 | 17% | nt | -28% | -9% | -7% | -1%
COc1cccc(-n2c(-c3cccc(S(=O)(=O)N(C)C)c3)n[nH]c2=S)c1 | 14% | 2.5µM* | 8.9µM* | 50µM* | nt | -3%
COc1ccc(N2CCN(C(=O)c3oc4ccccc4c3NC(=O)c3ccccc3OC)CC2)cc1 | 14% | 5.6µM* | ? | nt | -18%[57.1 µM] | nt
CC1CCN(C(=O)CSc2c(C(C)C)cnc3c2c(=O)n(C)c(=O)n3C)CC1 | 23%[57 µM] | ? | -19% | nt | -7% | nt
NC1=C(c2ccc(F)cc2)C(=O)CS1 | 13% | 12%[0.501 µM] | -36% | 79µM* | ? | -3%
CN(C)C(CNC(=O)c1ccc(NC(=O)c2cccs2)cc1)c1ccccc1 (configuration not stated) | 20% | -17% | -10% | 0% | 3% | nt
SMILES | HP1b binding inh | G9a inh | JMJD2A Tudor | Sfp inh | BAZ2B inh | L3MBTL1 block
Cc1cc(C)cc(OCc2cc(=O)n3cc(C)sc3n2)c1 | 31% | -4%[59 µM] | 1% | nt | -1% | nt
COc1ccc2c(c1)c1c(c(=O)n(-c3ccc(C)cc3)c(=O)n1CC(=O)Nc1cc(C)ccc1C)n2C | 17% | -22%[59 µM] | -10% | nt | -5% | nt
Cc1cccc(C)c1NC(=O)c1nc(SC(C)C)ncc1Cl | 21% | 6%[59 µM] | -14% | nt | 3% | nt
CC1CCc2[nH]c3ccc(C(=O)Nc4ccc(C(=O)N(C)C)cc4)cc3c2C1 (configuration not stated) | 24% | nt | 3% | -21% | -9% | nt
Cc1ccc(C(=O)NC(=S)N2CCN(C)CC2)cc1Br | 38% | 45µM* | -15% | -1% | -25% | nt
CC1=C(C(=O)O)N2C(=O)[C@@H](NC(=O)[C@H](N)c3ccc(O)cc3)[C@H]2SC1 | 3% | nt | -20% | nt | nt | nt
O=c1cc(CSc2nnc(-c3cccs3)n2Cc2ccccc2)nc2sc3ccccc3n12 | 22% | ? | -35% | -13% | 45µM* | ?
CCc1nnc(NC(=O)C2CCN(C(=O)c3ccco3)CC2)s1 | -3% | ? | -13% | 5% | -11% | nt
O=C(NCc1cccs1)c1ccc2c(=O)n3nc(Nc4ccccc4)sc3nc2c1 | 56% | 6%[59 µM] | ? | nt | -2% | nt
C#CCOCCOCCOCCNc1nc(N2CCN(C(=O)[C@H]([C@@H](C)CC)n3cc([C@@H](N)CO)nn3)CC2)nc(N2CCN(C(=O)[C@H](CCCCN)n3cc([C@@H](N)CO)nn3)CC2)n1 | 61% | nt | 56µM* | nt | nt | -4%
COc1ccc(CN2C(=O)c3cccnc3C2Nc2ccc(OC)c(Cl)c2)cc1 (configuration not stated) | -16% | ? | 50µM* | 3% | ? | -4%
S=c1[nH]nc(-c2ccccc2Cl)n1CC1CCCO1 (configuration not stated) | 29% | 5µM* | 40µM* | ? | -30% | 47%[11.4 µM]
CCC1CN(C(=O)Nc2ccc(Br)cc2F)c2ccccc2S1 (configuration not stated) | 74% | 13%[59 µM] | 21% | nt | -1% | nt
COc1ccc(-c2cc(C(F)(F)F)n3nc(C(=O)Nc4sc5c(c4C#N)CCC(C)C5)cc3n2)cc1OC (configuration not stated) | 60% | -2%[59 µM] | -2% | nt | 3% | nt
Cc1cccc(NC(=S)NCc2ccccn2)c1 | 33% | 71µM* | ? | -1% | -29% | -5%
O=[N+]([O-])c1ccc(-c2nnc3cccc(Cl)n23)cc1 | 22% | 35µM* | 56µM* | 10% | ? | nt
C#CCCCO/N=C1/C[C@@H](O)[C@@H](O)[C@@H]2[C@@H]3C(=O)N(CC)C(=O)[C@H]3CC[C@H]12 | nt | nt | nt | -5% | nt | nt
CCn1nnc2c(N3CCCC3)ncnc21 | ? | nt | -31% | nt | nt | nt
Fc1ccc(NC(=S)NCc2cccnc2)cc1 | 39% | 10% | -8% | -3% | -21% | 4%
